Test results taken from article PMC8384837, “Expanding the binding specificity for RNA recognition by a PUF domain”.
Positions count from the first letter of the chain named.

Tests used:
Assay in all cases: yeast three-hybrid, YBZ-1, SC-Leu-His + 0.5 mM 3-AT, 4 days
Conditions in all cases: tags: N-Gal4 AD-HA kept; label: inside an RPR1-promoter hybrid RNA with tandem MS2 sites; ssRNA
PUM1 PUF domain R4-EYA = PUM1 PUF domain R4-EYA (Homo sapiens, UniProt Q14671 828-1176, N971E;H972Y;Q975A)
Procedure, shortened: (§1)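 Repeat regions from input (SC-Leu) and selection (SC-Leu-His + 0.5 mM 3-AT) plates were PCR-amplified and Illumina-sequenced after four days of growth. The cells were strain YBZ-1 with a LexA–MS2 coat fusion and a HIS3 reporter, co-expressing Pumilio-1 PUF domain libraries and matching RNA elements from a centromeric plasmid. The interaction score is the log change in variant frequency from input to selection, taken in log2 with a pseudocount of 1 for absent variants.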

PUM1 PUF domain R7-RTM = PUM1 PUF domain R7-RTM (Homo sapiens, UniProt Q14671 828-1176, S1079R;N1080T;E1083M)
Procedure, shortened: as §1

PUM1 PUF domain R3-IWM = PUM1 PUF domain R3-IWM (Homo sapiens, UniProt Q14671 828-1176, C935I;R936W;Q939M)
Procedure, shortened: as §1

PUM1 PUF domain R3-ACR = PUM1 PUF domain R3-ACR (Homo sapiens, UniProt Q14671 828-1176, C935A;R936C;Q939R)
Procedure, shortened: as §1

PUM1 PUF domain R5-TRF = PUM1 PUF domain R5-TRF (Homo sapiens, UniProt Q14671 828-1176, C1007T;Q1011F)
Procedure, shortened: as §1

PUM1 PUF domain R5-GRN = PUM1 PUF domain R5-GRN (Homo sapiens, UniProt Q14671 828-1176, C1007G;Q1011N)
Procedure, shortened: as §1

PUM1 PUF domain R1-IRR = PUM1 PUF domain R1-IRR (Homo sapiens, UniProt Q14671 828-1176, S863I;Q867R)
Procedure, shortened: as §1

PUM1 PUF domain R1-KRT = PUM1 PUF domain R1-KRT (Homo sapiens, UniProt Q14671 828-1176, S863K;Q867T)
Procedure, shortened: as §1

PUM1 PUF domain R6-AFE = target: T1, PUM1 PUF domain R6-AFE (Homo sapiens, UniProt Q14671 828-1176, N1043A;Y1044F;Q1047E)
T1 sequence: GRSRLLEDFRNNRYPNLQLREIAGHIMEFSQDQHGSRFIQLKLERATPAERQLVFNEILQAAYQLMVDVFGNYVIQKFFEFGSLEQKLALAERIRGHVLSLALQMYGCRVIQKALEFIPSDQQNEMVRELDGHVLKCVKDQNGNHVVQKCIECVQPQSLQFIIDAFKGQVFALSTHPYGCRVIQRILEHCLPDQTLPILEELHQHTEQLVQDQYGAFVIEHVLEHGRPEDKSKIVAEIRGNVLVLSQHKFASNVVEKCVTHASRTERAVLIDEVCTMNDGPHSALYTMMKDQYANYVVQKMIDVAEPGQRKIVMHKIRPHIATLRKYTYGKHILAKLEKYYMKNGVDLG
Procedure, shortened: as §1

PUM1 PUF domain R2-SWP = PUM1 PUF domain R2-SWP (Homo sapiens, UniProt Q14671 828-1176, N899S;Y900W;Q903P)
Procedure, shortened: as §1

PUM1 PUF domain R1-RKD = PUM1 PUF domain R1-RKD (Homo sapiens, UniProt Q14671 828-1176, S863R;R864K;Q867D)
Procedure, shortened: as §1

PUM1 PUF domain R5-PRQ = PUM1 PUF domain R5-PRQ (Homo sapiens, UniProt Q14671 828-1176, C1007P)
Procedure, shortened: as §1

PUM1 PUF domain R5-KRQ = PUM1 PUF domain R5-KRQ (Homo sapiens, UniProt Q14671 828-1176, C1007K)
Procedure, shortened: as §1

PUM1 PUF domain R8-RGW = PUM1 PUF domain R8-RGW (Homo sapiens, UniProt Q14671 828-1176, N1122R;Y1123G;Q1126W)
Procedure, shortened: as §1

PUM1 PUF domain R6-HWL = target: T2, PUM1 PUF domain R6-HWL (Homo sapiens, UniProt Q14671 828-1176, N1043H;Y1044W;Q1047L)
T2 sequence: T1 sequence with A216H, F217W, E220L
Procedure, shortened: as §1

PUM1 PUF domain R3-GRL = PUM1 PUF domain R3-GRL (Homo sapiens, UniProt Q14671 828-1176, C935G;Q939L)
Procedure, shortened: as §1

PUM1 PUF domain R5-EYG = PUM1 PUF domain R5-EYG (Homo sapiens, UniProt Q14671 828-1176, C1007E;R1008Y;Q1011G)
Procedure, shortened: as §1

PUM1 PUF domain R5-RDG = PUM1 PUF domain R5-RDG (Homo sapiens, UniProt Q14671 828-1176, C1007R;R1008D;Q1011G)
Procedure, shortened: as §1

PUM1 PUF domain R8-KKP = PUM1 PUF domain R8-KKP (Homo sapiens, UniProt Q14671 828-1176, N1122K;Y1123K;Q1126P)
Procedure, shortened: as §1

PUM1 PUF domain R2-AWD = PUM1 PUF domain R2-AWD (Homo sapiens, UniProt Q14671 828-1176, N899A;Y900W;Q903D)
Procedure, shortened: as §1

In the case of “GGCUAGAACUAGUGGAUCCCCCGGCGCCCGGCGGCUCGAGCCCGGGUAAGUGUACAUAGUCUGCAUGCCGCCGGGCGCCAUGCCUGCAGGUCGACUCUAGAAAACAUG”, the binding signal (PUM1 PUF domain R4-EYA) is reported as 0.75 log2 enrichment (interaction score).
In the case of “GGCUAGAACUAGUGGAUCCCCCGGCGCCCGGCGGCUCGAGCCCGGGUAAGUCUAAAUAGUCUGCAUGCCGCCGGGCGCCAUGCCUGCAGGUCGACUCUAGAAAACAUG”, the binding signal (PUM1 PUF domain R7-RTM) is reported as 0.72 log2 enrichment (interaction score).
In the case of “GGCUAGAACUAGUGGAUCCCCCGGCGCCCGGCGGCUCGAGCCCGGGUAAGUGUAAGUAGUCUGCAUGCCGCCGGGCGCCAUGCCUGCAGGUCGACUCUAGAAAACAUG”, the binding signal (PUM1 PUF domain R3-IWM) is reported as 4.14 log2 enrichment (interaction score) and the binding signal (PUM1 PUF domain R3-ACR) is reported as 4.11 log2 enrichment (interaction score).
For “GGCUAGAACUAGUGGAUCCCCCGGCGCCCGGCGGCUCGAGCCCGGGUAAGUGUUAAUAGUCUGCAUGCCGCCGGGCGCCAUGCCUGCAGGUCGACUCUAGAAAACAUG”, the binding signal (PUM1 PUF domain R5-TRF) was 3.8 log2 enrichment (interaction score) and the binding signal (PUM1 PUF domain R5-GRN) was 3.83 log2 enrichment (interaction score).
For “GGCUAGAACUAGUGGAUCCCCCGGCGCCCGGCGGCUCGAGCCCGGGUAAGUGUAAAUCGUCUGCAUGCCGCCGGGCGCCAUGCCUGCAGGUCGACUCUAGAAAACAUG”, the binding signal (PUM1 PUF domain R1-IRR) was 2.25 log2 enrichment (interaction score).
For “GGCUAGAACUAGUGGAUCCCCCGGCGCCCGGCGGCUCGAGCCCGGGUAAGUGUAUAUAGUCUGCAUGCCGCCGGGCGCCAUGCCUGCAGGUCGACUCUAGAAAACAUG”, the binding signal (PUM1 PUF domain R4-EYA) was 3.44 log2 enrichment (interaction score).
For “GGCUAGAACUAGUGGAUCCCCCGGCGCCCGGCGGCUCGAGCCCGGGUAAGUGUAAAUGGUCUGCAUGCCGCCGGGCGCCAUGCCUGCAGGUCGACUCUAGAAAACAUG”, the binding signal (PUM1 PUF domain R1-KRT) was 4.9 log2 enrichment (interaction score).
“GGCUAGAACUAGUGGAUCCCCCGGCGCCCGGCGGCUCGAGCCCGGGUAAGUGAAAAUAGUCUGCAUGCCGCCGGGCGCCAUGCCUGCAGGUCGACUCUAGAAAACAUG” was tested, and the binding signal (PUM1 PUF domain R6-AFE) was 3.96 log2 enrichment (interaction score).
With “GGCUAGAACUAGUGGAUCCCCCGGCGCCCGGCGGCUCGAGCCCGGGUAAGUGUAAAGAGUCUGCAUGCCGCCGGGCGCCAUGCCUGCAGGUCGACUCUAGAAAACAUG” the binding signal (PUM1 PUF domain R2-SWP) was 7.17 log2 enrichment (interaction score).
“GGCUAGAACUAGUGGAUCCCCCGGCGCCCGGCGGCUCGAGCCCGGGUAAGUGGAAAUAGUCUGCAUGCCGCCGGGCGCCAUGCCUGCAGGUCGACUCUAGAAAACAUG” was tested, and the binding signal (PUM1 PUF domain R6-AFE) was 3.97 log2 enrichment (interaction score).
In the case of “GGCUAGAACUAGUGGAUCCCCCGGCGCCCGGCGGCUCGAGCCCGGGUAAGUGUAAAUUGUCUGCAUGCCGCCGGGCGCCAUGCCUGCAGGUCGACUCUAGAAAACAUG”, the binding signal (PUM1 PUF domain R1-IRR) is reported as 2.12 log2 enrichment (interaction score) and the binding signal (PUM1 PUF domain R1-RKD) is reported as 2.73 log2 enrichment (interaction score).
With “GGCUAGAACUAGUGGAUCCCCCGGCGCCCGGCGGCUCGAGCCCGGGUAAGUGUAAAUAGUCUGCAUGCCGCCGGGCGCCAUGCCUGCAGGUCGACUCUAGAAAACAUG” the binding signal (PUM1 PUF domain R5-PRQ) was 3.84 log2 enrichment (interaction score), the binding signal (PUM1 PUF domain R6-AFE) was 1.28 log2 enrichment (interaction score) and the binding signal (PUM1 PUF domain R5-KRQ) was 2.89 log2 enrichment (interaction score). The binding signal (PUM1 PUF domain R8-RGW) was 2.47 log2 enrichment (interaction score), the binding signal (PUM1 PUF domain R6-HWL) was 6.48 log2 enrichment (interaction score) and the binding signal (PUM1 PUF domain R5-TRF) was 3.08 log2 enrichment (interaction score). For the same sequence, the binding signal (PUM1 PUF domain R3-GRL) was 2.71 log2 enrichment (interaction score), the binding signal (PUM1 PUF domain R3-ACR) was 0.84 log2 enrichment (interaction score) and the binding signal (PUM1 PUF domain R5-GRN) was 3.37 log2 enrichment (interaction score). For the same sequence, the binding signal (PUM1 PUF domain R4-EYA) was 2.34 log2 enrichment (interaction score).
“GGCUAGAACUAGUGGAUCCCCCGGCGCCCGGCGGCUCGAGCCCGGGUAAGUGUGAAUAGUCUGCAUGCCGCCGGGCGCCAUGCCUGCAGGUCGACUCUAGAAAACAUG” was tested, and the binding signal (PUM1 PUF domain R5-EYG) was 4.35 log2 enrichment (interaction score), the binding signal (PUM1 PUF domain R5-RDG) was 2.49 log2 enrichment (interaction score) and the binding signal (PUM1 PUF domain R5-KRQ) was 0.49 log2 enrichment (interaction score). For the same sequence, the binding signal (PUM1 PUF domain R5-GRN) was 2.92 log2 enrichment (interaction score).
“GGCUAGAACUAGUGGAUCCCCCGGCGCCCGGCGGCUCGAGCCCGGGUAAGUGUAAUUAGUCUGCAUGCCGCCGGGCGCCAUGCCUGCAGGUCGACUCUAGAAAACAUG” was tested, and the binding signal (PUM1 PUF domain R3-GRL) was 0.66 log2 enrichment (interaction score) and the binding signal (PUM1 PUF domain R3-ACR) was 3.08 log2 enrichment (interaction score).
“GGCUAGAACUAGUGGAUCCCCCGGCGCCCGGCGGCUCGAGCCCGGGUAAGCGUAAAUAGUCUGCAUGCCGCCGGGCGCCAUGCCUGCAGGUCGACUCUAGAAAACAUG” was tested, and the binding signal (PUM1 PUF domain R8-KKP) was 3.24 log2 enrichment (interaction score).
With “GGCUAGAACUAGUGGAUCCCCCGGCGCCCGGCGGCUCGAGCCCGGGUAAGUGUCAAUAGUCUGCAUGCCGCCGGGCGCCAUGCCUGCAGGUCGACUCUAGAAAACAUG” the binding signal (PUM1 PUF domain R5-KRQ) was 5.21 log2 enrichment (interaction score) and the binding signal (PUM1 PUF domain R5-GRN) was 1.4 log2 enrichment (interaction score).
With “GGCUAGAACUAGUGGAUCCCCCGGCGCCCGGCGGCUCGAGCCCGGGUAAGUUUAAAUAGUCUGCAUGCCGCCGGGCGCCAUGCCUGCAGGUCGACUCUAGAAAACAUG” the binding signal (PUM1 PUF domain R7-RTM) was 2.58 log2 enrichment (interaction score).
In the case of “GGCUAGAACUAGUGGAUCCCCCGGCGCCCGGCGGCUCGAGCCCGGGUAAGUGUAAAAAGUCUGCAUGCCGCCGGGCGCCAUGCCUGCAGGUCGACUCUAGAAAACAUG”, the binding signal (PUM1 PUF domain R2-AWD) is reported as 6.66 log2 enrichment (interaction score) and the binding signal (PUM1 PUF domain R2-SWP) is reported as 5.19 log2 enrichment (interaction score).
